Results filed as inconclusive are left out. Where a call stands in place of a potency, no number is given. Activity calls are given as the source filed them. Calls come from the whole dose curve; as a rule, active = well fitted inhibition curve with a large enough effect; inconclusive = small, poorly fitted or top-dose-only effect; inactive = flat fitted curve, though single readings scatter.
What was measured:
Assay in all cases: qHTS profiling for inhibitors of Plasmodium falciparum proliferation (AID 504749); note: nearly all actives have a fitted effect of over 60% in size
Details in all cases: P. falciparum in erythrocytes, SYBR Green DNA, 72 h; series mostly up to 28.7 µM
CP185 = system: CP185
Method in brief: (§1)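 P. falciparum-infected erythrocytes (0.3% parasitemia, 2.5% hematocrit final) were exposed to compounds for 72 h at 37 C in 5% CO2, then lysed with SYBR Green buffer overnight at room temperature; parasite DNA fluorescence was normalized to artemisinin and DMSO controls.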

CP191 = system: CP191
Method in brief: as §1

CP192 = system: CP192
Method in brief: as §1

CP194 = system: CP194
Method in brief: as §1

CP201 = system: CP201
Method in brief: as §1

CP211 = system: CP211
Method in brief: as §1

CP215 = system: CP215
Method in brief: as §1

CP217 = system: CP217
Method in brief: as §1

CP237 = system: CP237
Method in brief: as §1

CP238 = system: CP238
Method in brief: as §1

CP247 = system: CP247
Method in brief: as §1

CP250 = system: CP250
Method in brief: as §1

CP252 = system: CP252
Method in brief: as §1

CP256 = system: CP256
Method in brief: as §1

CP260 = system: CP260
Method in brief: as §1

CP262 = system: CP262
Method in brief: as §1

CP265 = system: CP265
Method in brief: as §1

CP268 = system: CP268
Method in brief: as §1

CP203 = system: CP203
Method in brief: as §1

CP266 = system: CP266
Method in brief: as §1
Potency is the fitted concentration of half-maximal effect.

Row | Compound | Potency (CP185) | Potency (CP191) | Potency (CP192) | Potency (CP194) | Potency (CP201) | Potency (CP211) | Potency (CP215) | Potency (CP217) | Potency (CP237) | Potency (CP238) | Potency (CP247) | Potency (CP250) | Potency (CP252) | Potency (CP256) | Potency (CP260) | Potency (CP262) | Potency (CP265) | Potency (CP268) | Potency (CP203) | Potency (CP266)
1 | NCC(O)c1ccc(O)cc1 (configuration not stated) | inactive | inactive | inactive | inactive | inactive | inactive | inactive | inactive | inactive | inactive | inactive | inactive | inactive | inactive | inactive | inactive | inactive | inactive |  | 
2 | Nc1ccncc1 | inactive | inactive | inactive | inactive | inactive | inactive | inactive | inactive | inactive | inactive | inactive | inactive | inactive | inactive | inactive | inactive | inactive | inactive | inactive | inactive
3 | CCC(C(N)=O)N1CCCC1=O (configuration not stated) | inactive | inactive | inactive | inactive | inactive | inactive | inactive | inactive | inactive | inactive | inactive | inactive | inactive | inactive | inactive |  | inactive | inactive |  | inactive
4 | O=C(O)c1ccc2[nH]cc(CCCCN3CC=C(c4ccccc4)CC3)c2c1 | inactive | inactive | inactive | inactive | inactive | inactive | inactive | inactive | inactive | inactive |  | inactive | inactive | inactive | inactive | inactive | inactive | inactive | inactive | inactive
5 | O=C1NCN(c2ccccc2)C12CCN(CC1COc3ccccc3O1)CC2 (configuration not stated) | inactive | inactive | inactive | inactive | inactive | inactive | inactive | inactive |  | inactive | inactive | inactive | inactive | inactive |  | inactive | inactive | inactive | inactive | inactive
6 | CCOP(=S)(OCC)Oc1cc(C)nc(C(C)C)n1 | inactive | inactive | inactive | inactive | inactive | inactive | inactive | inactive | inactive | inactive | inactive | inactive | inactive | inactive | inactive | inactive | inactive | inactive |  | inactive
7 | CC(C)CC(N(C)C)C1(c2ccc(Cl)cc2)CCC1 (configuration not stated) | inactive | inactive | inactive | inactive | inactive | inactive | inactive | inactive | inactive | inactive | inactive | inactive | inactive | inactive | inactive | inactive | inactive | inactive | inactive | inactive
8 | Clc1ccc(COC(Cn2ccnc2)c2ccc(Cl)cc2Cl)cc1 (configuration not stated) | 8.91 µM (active) | 3.16 µM (active) | 6.01 µM (active) | 6.75 µM (active) | 15.1 µM (active) | 9.53 µM (active) | 4.78 µM (active) | 2.51 µM (active) | 1.26 µM (active) | 6.31 µM (active) | 3.16 µM (active) | 5.01 µM (active) | 3.98 µM (active) | 7.08 µM (active) | 2.51 µM (active) | 4.78 µM (active) | 2.51 µM (active) | 15.1 µM (active) |  | 
9 | CC(C)(C)CC(C)(C)c1ccc(O)cc1 | inactive | inactive | inactive | inactive | inactive | inactive | inactive | inactive | inactive | inactive | 11.2 µM (active) | inactive | inactive | inactive | inactive | inactive | inactive | inactive |  | inactive
10 | CC(C)=CC1C(C(=O)OCc2cccc(Oc3ccccc3)c2)C1(C)C (configuration not stated) | inactive | inactive | inactive | inactive | inactive | inactive | inactive | inactive | inactive | inactive | inactive | inactive | inactive | inactive |  | inactive | inactive | inactive |  | inactive
11 | CC(=O)[C@H]1CC[C@H]2[C@@H]3CC[C@H]4C[C@](C)(O)CC[C@]4(C)[C@H]3CC[C@]12C | inactive | inactive | inactive | inactive | inactive | inactive | inactive | inactive | inactive | inactive | inactive | inactive | inactive | inactive |  | inactive | inactive | inactive |  | inactive
12 | NN=C(N)N | inactive | inactive | inactive | inactive | inactive | inactive | inactive | inactive | inactive | inactive | inactive | inactive | inactive | inactive | inactive | inactive | inactive | inactive |  | inactive
13 | Cc1ncc(CNC(=O)N(CCCl)N=O)c(N)n1 | inactive | inactive | inactive | inactive | inactive | inactive | inactive | inactive | inactive | inactive | inactive | inactive | inactive | inactive | inactive | inactive | inactive | inactive |  | inactive
14 | COc1ccccc1N1CCNCC1 | inactive | inactive | inactive | inactive | inactive | inactive | inactive | inactive | inactive | inactive | inactive | inactive | inactive | inactive |  | inactive | inactive | inactive | inactive | inactive
15 | NCC(CC(=O)O)c1ccc(Cl)cc1 (configuration not stated) | inactive | inactive | inactive | inactive | inactive | inactive | inactive | inactive | inactive | inactive | inactive | inactive | inactive | inactive | inactive | inactive | inactive | inactive |  | inactive
16 | CN(C)CCc1ccc(O)cc1 | inactive | inactive | inactive | inactive | inactive | inactive | inactive | inactive | inactive | inactive | inactive | inactive | inactive | inactive | inactive | inactive | inactive | inactive |  | 
17 | CC(=O)[C@H]1CC[C@H]2[C@@H]3CC[C@H]4C[C@H](O)CC[C@]4(C)[C@H]3C(=O)C[C@]12C | inactive | inactive | inactive | inactive | inactive | inactive | inactive | inactive | inactive | inactive | inactive | inactive | inactive | inactive | inactive | inactive | inactive | inactive |  | inactive
18 | NCC1(CC(=O)O)CCCCC1 | inactive | inactive | inactive | inactive | inactive | inactive | inactive | inactive | inactive | inactive | inactive | inactive | inactive | inactive | inactive | inactive | inactive | inactive | inactive | inactive
19 | CCC(COC(=O)c1cc(OC)c(OC)c(OC)c1)(c1ccccc1)N(C)C (configuration not stated) | inactive | inactive | inactive | inactive | inactive | inactive | inactive | inactive |  | inactive | inactive | inactive | inactive | inactive | inactive | inactive | inactive | inactive |  | inactive
20 | COc1ccc(C(=O)c2c(C)n(CCN3CCOCC3)c3ccccc23)cc1 | inactive | inactive | inactive | inactive | inactive | inactive | inactive | inactive | inactive | inactive | inactive |  | inactive | inactive | inactive | inactive | inactive | inactive |  | 
21 | O=P1(NCCCl)OCCCN1CCCl (configuration not stated) | inactive | inactive | inactive | inactive | inactive | inactive | inactive | inactive | inactive | inactive | inactive | inactive | inactive | inactive | inactive | inactive | inactive | inactive |  | inactive
22 | Oc1cccc2cccnc12 | inactive | inactive | inactive | inactive | inactive | inactive | inactive | inactive | inactive | inactive | inactive | inactive | inactive | inactive | inactive | inactive | inactive | inactive | inactive | inactive
23 | OCCOc1ccccc1 | inactive | inactive | inactive | inactive | inactive | inactive | inactive | inactive | inactive | inactive | inactive | inactive | inactive | inactive | inactive | inactive | inactive | inactive | inactive | inactive
24 | c1ccc2c(c1)OCC(C1=NCCN1)O2 (configuration not stated) | inactive | inactive | inactive | inactive | inactive | inactive | inactive | inactive |  | inactive |  | inactive | inactive | inactive |  | inactive | inactive | inactive |  | inactive
25 | Oc1ccccc1-c1ccccc1 | inactive | inactive | inactive | inactive | inactive | inactive | inactive | inactive | inactive | inactive | inactive | inactive | inactive | inactive | inactive | inactive | inactive | inactive | inactive | inactive
26 | CC1OC(C)OC(C)O1 (configuration not stated) | inactive | inactive | inactive | inactive | inactive | inactive | inactive | inactive | inactive | inactive | inactive | inactive | inactive | inactive | inactive | inactive | inactive | inactive |  | inactive
27 | CN1CCN(C(=O)O[C@H]2c3nccnc3C(=O)N2c2ccc(Cl)cn2)CC1 | inactive | inactive | inactive | inactive | inactive | inactive | inactive | inactive | inactive | inactive | inactive | inactive | inactive | inactive | inactive | inactive | inactive | inactive | inactive | inactive

Reference: PubChem BioAssay (NCATS)
